# Assay results as given in the supplement of paper PMC9135407.
# Values joined by “and” are separate entries in the source; they are usually repeats but may differ in a detail not shown here. Equal entries are not always repeated. Structures can show the parent of a compound that is named as a salt. Screen size: about 5,800 compounds; about 620 (11%) showed activity. The sample holds actives, similar compounds and a random draw of the others, so the mix is not that of the screen. Unmarked numbers belong to inactive results.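 The calls were made as follows: active = score above a cut-off or among the top three wells of a plate; in these data no inactive exceeds 0.85.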
# Tested on: primary human hepatic stellate cells (donor 1)
# Test: scaled lipid accumulation score (0 = DMSO-like, 1 = nortriptyline-like); higher = stronger HSC inactivation (lipid re-accumulation), active = hit call of the paper
# Settings: 48 h
# [1] = library stock concentration: 10 mM
# [2] = library stock concentration: 3.33 mM
# [3] = library stock concentration: 1 mM
# [4] = library stock concentration: 80 uM
# [5] = library stock concentration: 400 uM
# [6] = library stock concentration: 2 mM
compound,measurement,setting,value
CC(Cc1ccccc1)(NC(=O)CN)c1ccccc1 (stereo not given) [Remacemide hydrochloride],scaled lipid accumulation score,[1],0.479
CC(N)(Cc1ccc(O)cc1)C(=O)O (racemic) [DL-alpha-Methyl-p-tyrosine],scaled lipid accumulation score,[1],0.213
CC(Cc1ccccc1)(NC(=O)CN)c1ccccc1 (racemic),scaled lipid accumulation score,[1],0.922 (active)
COc1ccc(-c2cc(=O)c3c(O)c(OC)c(OC)cc3o2)cc1O [Eupatorin],scaled lipid accumulation score,[1],0.725
CC(C)Cn1c(=O)n(C)c(=O)c2nc[nH]c21 [Isobutylmethylxanthine],scaled lipid accumulation score,library stock concentration: 9 mM,≤ 0
O=C[C@H](O)[C@@H](O)[C@H](O)CO [Xylose],scaled lipid accumulation score,[2],≤ 0
same,scaled lipid accumulation score,[1],0.028
CN1CC2c3ccccc3Oc3ccc(Cl)cc3C2C1 (stereo not given) [Asenapine maleate],scaled lipid accumulation score,[1],0.772
CN1CCN(C2=Cc3ccccc3Oc3ccc(Cl)cc32)CC1.O=C(O)/C=C/C(=O)O,scaled lipid accumulation score,[1],1.01 (active)
CN1CCN(C2=Nc3ccccc3Oc3ccc(Cl)cc32)CC1 [Loxapine Succinate],scaled lipid accumulation score,[2],≤ 0
same,scaled lipid accumulation score,[1],0.493
CN1CCN(C2=Nc3ccccc3Oc3ccc(Cl)cc32)CC1,scaled lipid accumulation score,[1],0.608
CN1CC2c3ccccc3Oc3ccc(Cl)cc3C2C1 (stereo not given) [Asenapine],scaled lipid accumulation score,[2],0.156
same,scaled lipid accumulation score,[1],0.752
CN1CCN(C2=Nc3ccccc3Oc3ccc(Cl)cc32)CC1 [Loxapine succinate],scaled lipid accumulation score,,0.3
same,scaled lipid accumulation score,library stock concentration: 4.5 mM,0.253
same,scaled lipid accumulation score,[1],0.708 and 0.486
CNc1nc(Nc2cnn(C3CCN(C4COC4)CC3F)c2Cl)ncc1C(F)(F)F (stereo not given),scaled lipid accumulation score,[2],≤ -0.009
same,scaled lipid accumulation score,[1],≤ 0
CCCCC(C)(O)CC=CC1C(O)CC(=O)C1CCCCCCC(=O)OC (stereo not given) [8-iso Misoprostol],scaled lipid accumulation score,[3],≤ 0
CCc1cncnc1N1CCN(Cc2nc3ccc(C(F)(F)F)cc3[nH]2)CC1,scaled lipid accumulation score,[4],≤ 0
same,scaled lipid accumulation score,[5],≤ 0
same,scaled lipid accumulation score,[6],≤ 0
same,scaled lipid accumulation score,[2],≤ 0
same,scaled lipid accumulation score,[1],0.077 and 0.419 and ≤ 0
CN1CCN(c2nc3cc(C(F)(F)F)ccc3n3cccc23)CC1.O=C(O)/C=C\C(=O)O [listing 1 of 2 here],scaled lipid accumulation score,[1],1.15 (active)
CN1CCN(c2nc3cc(C(F)(F)F)ccc3n3cccc23)CC1.O=C(O)/C=C\C(=O)O [listing 2 of 2 here],scaled lipid accumulation score,[1],0.974 (active)
CCCCC/C=C\C[C@@H](O)/C=C/c1cccc(C[C@@H](O)CCCCO)n1,scaled lipid accumulation score,library stock concentration: 100 uM,≤ -0.021
CCNC(=O)CCC/C=C\C[C@@H]1[C@@H](CC[C@@H](O)CCc2ccccc2)[C@H](O)C[C@@H]1O [Latanoprost ethyl amide],scaled lipid accumulation score,[3],≤ 0
O=C1NCCc2[nH]c(-c3ccnc(-c4cnc5ccccc5c4)c3)cc21 [MK-2 Inhibitor III],scaled lipid accumulation score,[2],≤ 0
C=C[C@H]1CN2CC[C@H]1C[C@H]2[C@H](O)c1ccnc2ccc(OC)cc12 [Quinine HCl Dihydrate],scaled lipid accumulation score,[2],0.077
same,scaled lipid accumulation score,[1],0.31
C=C[C@H]1CN2CC[C@H]1C[C@H]2[C@H](O)c1ccnc2ccc(OC)cc12 [Quinine],scaled lipid accumulation score,library stock concentration: 6.2 mM,0.205
C=C[C@H]1CN2CC[C@H]1C[C@H]2[C@H](O)c1ccnc2ccc(OC)cc12 [Quinine sulfate],scaled lipid accumulation score,library stock concentration: 4.7 mM,0.308
same,scaled lipid accumulation score,[1],≤ 0 and 0.364
CC(C)[C@H](N)C(=O)OCC(CO)OCn1cnc2c(=O)nc(N)[nH]c21 (stereo not given in full),scaled lipid accumulation score,[1],0.228
CCCCCCC[C@H](O)/C=C/[C@H]1[C@H](O)CC(=O)[C@@H]1C/C=C\CCCC(=O)O [20-ethyl Prostaglandin E2],scaled lipid accumulation score,[3],≤ 0
CC(CCCO)C1CCC2C3C(O)CC4CC(=O)CCC4(C)C3CC(O)C12C (stereo not given) [3-keto Petromyzonol],scaled lipid accumulation score,[3],≤ 0
CN(C)CCOC(=O)COc1ccc(Cl)cc1 [Centrophenoxine hydrochloride],scaled lipid accumulation score,[1],0.032
CN(C)CCOc1ccc(C(=C(CCCl)c2ccccc2)c2ccccc2)cc1.O=C(O)CC(O)(CC(=O)O)C(=O)O [Toremifene Citrate],scaled lipid accumulation score,[1],1.23 (active)
CN(C)CCOc1ccc(/C(=C(/CCCl)c2ccccc2)c2ccccc2)cc1,scaled lipid accumulation score,[1],≤ 0
CN(C)CCOc1ccc(/C(=C(/CCCl)c2ccccc2)c2ccccc2)cc1 [Toremifene Citrate],scaled lipid accumulation score,[2],0.112
CC/C(=C(\c1ccccc1)c1ccc(OCCN(C)C)cc1)c1ccccc1 [Tamoxifen Citrate],scaled lipid accumulation score,[2],0.368
same,scaled lipid accumulation score,[1],0.579
OCCOc1ccc(/C(=C(/CCCl)c2ccccc2)c2ccccc2)cc1 [Ospemifene],scaled lipid accumulation score,[2],0.069
same,scaled lipid accumulation score,[1],0.171
CC/C(=C(\c1ccccc1)c1ccc(OCCN(C)C)cc1)c1ccccc1 [Tamoxifen citrate],scaled lipid accumulation score,,0.372
same,scaled lipid accumulation score,library stock concentration: 3.5 mM,0.611
same,scaled lipid accumulation score,library stock concentration: 5.4 mM,0.421
same,scaled lipid accumulation score,[1],0.253 and 0.681 and 0.432
CN(C)CCOC(=O)COc1ccc(Cl)cc1 [Meclofenoxate hydrochloride],scaled lipid accumulation score,,≤ 0
same,scaled lipid accumulation score,[1],≤ -0.027
CN(C)CCOc1ccc(/C(=C(/CCCl)c2ccccc2)c2ccccc2)cc1.O=C(O)CC(O)(CC(=O)O)C(=O)O,scaled lipid accumulation score,[1],0.946 (active)
CC/C(=C(\c1ccccc1)c1ccc(OCCN(C)C)cc1)c1ccccc1 [Tamoxifen],scaled lipid accumulation score,[1],0.674 and 0.394
same,scaled lipid accumulation score,library stock concentration: 13.5 mM,0.777
CN(C)CCOc1ccc(/C(=C(/CCCl)c2ccccc2)c2ccccc2)cc1 [Toremifene],scaled lipid accumulation score,library stock concentration: 4.9 mM,0.264
CN(C)CCOC(=O)COc1ccc(Cl)cc1 [Meclofenoxate (Centrophenoxine) HCl],scaled lipid accumulation score,[2],≤ 0
same,scaled lipid accumulation score,[1],0.043
O=C(O)CSCC(=O)NC1CCSC1=O (stereo not given) [Erdosteine],scaled lipid accumulation score,[2],≤ 0
same,scaled lipid accumulation score,[1],≤ 0
O=C(O)CSCC(=O)NC1CCSC1=O (stereo not given),scaled lipid accumulation score,[1],≤ 0
CC(C)OC(=O)CCC/C=C/C[C@@H]1[C@@H](/C=C/[C@H](O)CCc2ccccc2)[C@H](O)C[C@@H]1O,scaled lipid accumulation score,[3],≤ 0
C1CNCCN1 [Piperazine],scaled lipid accumulation score,[1],≤ 0
same,scaled lipid accumulation score,library stock concentration: 23.2 mM,0.066
O=C(O)CCCCC(CCSCc1ccccc1)SCc1ccccc1 (stereo not given),scaled lipid accumulation score,[2],≤ 0
same,scaled lipid accumulation score,[1],≤ 0
CCCC[C@@H](C=O)NC(=O)[C@H](CC(C)C)NC(=O)[C@H](CC(C)C)NC(C)=O,scaled lipid accumulation score,library stock concentration: 13 mM,0.811
CC(C)c1ccc(NC(=O)Cn2cnc3c2c(=O)n(C)c(=O)n3C)cc1,scaled lipid accumulation score,[2],≤ 0
same,scaled lipid accumulation score,[1],≤ 0
CCCCC/C=C\C/C=C\CCCCCCCC(=O)OCC [Linoleic Acid ethyl ester],scaled lipid accumulation score,[3],≤ 0
OCCCNc1cc(-c2ccnc(Nc3cccc(Cl)c3)n2)ccn1 [listing 1 of 2 here],scaled lipid accumulation score,[1],0.957 (active)
OCCCNc1cc(-c2ccnc(Nc3cccc(Cl)c3)n2)ccn1 [listing 2 of 2 here],scaled lipid accumulation score,[4],0.137
same,scaled lipid accumulation score,[5],0.324
same,scaled lipid accumulation score,[6],0.587
COc1ccc(Nc2nccc(NCCO)n2)cc1 [Cardiogenol C (hydrochloride)],scaled lipid accumulation score,[3],≤ 0
COc1ccc(Nc2nccc(NCCO)n2)cc1 [Cardiogenol C hydrochloride],scaled lipid accumulation score,[1],≤ 0
C[C@@]1(c2cc(-c3cncnc3)c(F)cc2F)CCSC(N)=N1,scaled lipid accumulation score,[2],≤ 0
same,scaled lipid accumulation score,[1],≤ 0
"CCCCCCCCCCC/C=C\C/C=C\CCCC(=O)O [Eicosa-5,8-dienoic acid (20:2 n-12)]",scaled lipid accumulation score,[3],≤ -0.021
Cc1nc2n(c(=O)c1CCN1CCC(c3noc4cc(F)ccc34)CC1)CCCC2O (stereo not given) [Paliperidone],scaled lipid accumulation score,[1],0.223
COc1cc(C(C)=O)ccc1OCCCN1CCC(c2noc3cc(F)ccc23)CC1,scaled lipid accumulation score,[1],0.933 (active)
COc1cc(C(C)=O)ccc1OCCCN1CCC(c2noc3cc(F)ccc23)CC1 [Iloperidone],scaled lipid accumulation score,[2],0.045
same,scaled lipid accumulation score,[1],0.477
C[Se]CC[C@H](N)C(=O)O,scaled lipid accumulation score,[1],≤ 0
COc1ccc(N(C(=O)Nc2c(C)cccc2C)c2cc(Nc3ccc(N4CCN(C)CC4)cc3)ncn2)c(OC)c1,scaled lipid accumulation score,[4],≤ -0.016
same,scaled lipid accumulation score,[5],0.184
same,scaled lipid accumulation score,[6],0.849
Cc1ccc(-c2ccc3c(ccc4sc5c(c43)NC[C@@H](C)NC5=O)n2)cn1 [listing 1 of 2 here],scaled lipid accumulation score,[1],1.28 (active)
Cc1ccc(-c2ccc3c(ccc4sc5c(c43)NC[C@@H](C)NC5=O)n2)cn1 [listing 2 of 2 here],scaled lipid accumulation score,[4],≤ -0.001
same,scaled lipid accumulation score,[5],≤ -0.001
same,scaled lipid accumulation score,[6],0.744
CN(C)CC(c1ccc(O)cc1)C1(O)CCCCC1 (stereo not given) [Desvenlafaxine],scaled lipid accumulation score,[2],≤ 0
same,scaled lipid accumulation score,[1],≤ -0.001
CN(C)CC(c1ccc(O)cc1)C1(O)CCCCC1 (stereo not given) [Desvenlafaxine Succinate],scaled lipid accumulation score,[2],≤ 0
same,scaled lipid accumulation score,[1],≤ -0.001
CN(C)CC(c1ccc(O)cc1)C1(O)CCCCC1 (stereo not given),scaled lipid accumulation score,[1],≤ 0
Cc1ccc(NC(=O)C(C)C)cc1C1CCN(Cc2ccc(Oc3ccc(F)c(F)c3)cc2)CC1.Cl,scaled lipid accumulation score,[1],1.29 (active)
CC(=O)c1ccc(N2CCOCC2)cc1O [DNA-PK Inhibitor III],scaled lipid accumulation score,[2],≤ 0
N[C@@H](CCC(=O)N[C@@H](CSN=O)C(=O)NCC(=O)O)C(=O)O [S-Nitrosoglutathione],scaled lipid accumulation score,[1],≤ -0.032
Cc1cc2nc3c(=O)[nH]c(=O)nc-3n(CC(O)C(O)C(O)COP(=O)(O)O)c2cc1C (stereo not given),scaled lipid accumulation score,[1],≤ 0
COC(=O)C1=C(C)NC(C)=C(C(=O)OC2CCCN(Cc3ccccc3)C2)C1c1cccc([N+](=O)[O-])c1 (stereo not given) [Benidipine HCl],scaled lipid accumulation score,[2],0.027
same,scaled lipid accumulation score,[1],0.476
CC1=C(C(=O)OC2CCCCC2)C(c2ccc([N+](=O)[O-])cc2)C2=C(CC(C)(C)CC2=O)N1 (stereo not given) [listing 1 of 2 here],scaled lipid accumulation score,[2],0.763
COC(=O)C1=C(C)NC(C)=C(C(=O)OC2CCCN(Cc3ccccc3)C2)C1c1cccc([N+](=O)[O-])c1 (stereo not given),scaled lipid accumulation score,[1],0.032
CC1=C(C(=O)OC2CCCCC2)C(c2ccc([N+](=O)[O-])cc2)C2=C(CC(C)(C)CC2=O)N1 (stereo not given) [listing 2 of 2 here],scaled lipid accumulation score,[1],0.997 (active)
